TCR act = T cell receptor activation | primary human leukocytes, anti-CD3, IL-2 HTRF, 48 h | Potency, µM (top dose mostly 9.22 µM), actives largely listed as activators | 330,000 tested, under 10 active | AID 504894
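Readout: HTRF IL-2, Eu-cryptate/d2 antibody pair, 320nm excitation, 665nm emission. Stimulus: a-CD3 beads, no co-stimulation. Cells: primary human leukocytes. Exposure: 48 hr with compound.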
ClpP mod = qHTS Assay for Activators of ClpP | ATP-dependent Clp protease proteolytic subunit (Bacillus subtilis (strain 168)), P80244 | purified B. subtilis ClpP, FRET peptide cleavage, 20 min | Potency, µM (highest dose often 57.5 µM) | 340,000 compounds, 1.9% hits | AID 651965, 2013; active = well fitted falling curve with a large enough effect; inconclusive = small, poorly fitted or top-dose-only effect; inactive = no such curve, though single readings can be large or run the other way; also: the source files actives as falling curves though it sought activators and does not explain the sign; nearly all actives have a fitted effect of over 65% in size
Target sequence (P80244 whole entry, looked up): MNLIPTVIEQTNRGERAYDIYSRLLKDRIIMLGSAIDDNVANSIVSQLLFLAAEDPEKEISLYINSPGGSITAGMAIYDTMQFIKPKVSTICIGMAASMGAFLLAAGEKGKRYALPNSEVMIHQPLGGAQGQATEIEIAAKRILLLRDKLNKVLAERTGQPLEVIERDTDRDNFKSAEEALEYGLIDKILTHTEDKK
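FRET quenching reversal measured ClpP activation: 10 microg/mL B. subtilis ClpP at pH 8 with the FRET-FV decapeptide, read at 430 nm after 320 nm excitation. The 20-min minus 0-min signal was scaled between DMSO/no-enzyme wells and ADEP (5.8 microM final).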
uPA surface inh = blocks generation of uPA at the cell surface | cell surface uPA generation assay, qHTS | Potency, µM (series often up to 38.3 µM), hits mostly inhibitors | 330,000 compounds, 0.31% hits | AID 540303; active = well fitted inhibition curve with a large enough effect; inconclusive = small, poorly fitted or top-dose-only effect; inactive = no such curve, though single readings can be large or run the other way; tested in mouse RAW 264.7 cells; also: nearly all actives have a fitted effect of over 55% in size
Sfp PPTase inh = blocks B. subtilis Sfp PPTase activity. 310,000 compounds, 3.5% hits. Potency, µM, usual class: inhibitors. Q9F4F7. AID 1490. Biochemical Sfp PPTase activity, qHTS;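 also: the enzyme is Sfp with the accession as filed and its product quenches rhodamine fluorescence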
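Fluorescence-quenching assay: 15 nM Sfp-PPTase preincubated 15 min at room temperature with compound, then 5 uM rhodamine-CoA and 12.5 uM BHQ-2-labelled YbbR peptide added. Fluorescence (ex 525/em 598 nm) read at start and after 30 min; difference gives rate.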
Each line names hits and unclear results; the compound was inactive in the other large screens. Compounds with a hit are over-represented: about 4.2% of the library has one in this group of screens. Unless noted, calls follow the shape of the dose curve; as a rule, active = well fitted curve in the direction sought with a large enough effect; inconclusive = small, poorly fitted or top-dose-only effect, or another doubt; inactive = no such curve, though single readings can be large; an effect the other way counts as inactive or inconclusive.

CC(C)NC(=O)C1(C)CSCC(=O)N1C1CC1 (configuration not stated)	none (no result: TCR act, uPA surface inh, Sfp PPTase inh)
Cc1ccc(Nc2nc(-c3ccc(O)c(O)c3)cs2)nc1	Sfp PPTase inh 35µM (no result: ClpP mod)
O=C(O)c1cc(N(Cc2ccccc2O)Cc2cc(O)ccc2O)ccc1O	Sfp PPTase inh 18µM (no result: TCR act, ClpP mod, uPA surface inh)
CCCCOn1c(C)c(C(C)=O)c2c3no[n+]([O-])c3ccc21	none (no result: ClpP mod)
O=C(O)c1ccc(O)cc1	none (no result: TCR act, ClpP mod, uPA surface inh)
COC(=O)c1[nH]c2cc(C)ccc2c1NC(=O)CN1CCOCC1	none (no result: ClpP mod)
COCCn1c(=O)c(-c2cn(C)c3ccccc23)nc2cnc(Oc3ccccc3)nc21	none (no result: TCR act, ClpP mod, uPA surface inh)
CN(Cc1cccnc1)C(=O)CNC(=O)c1ccc(Cl)cc1Cl	none (no result: ClpP mod)
COc1ccc2c(c1)CC/C(=C\C=C\c1ccccc1)C2=O	Sfp PPTase inh 28µM
Cc1ccc(N(CC(=O)N2CCN(c3cccc(C)c3C)CC2)S(=O)(=O)c2c(C)nn(C)c2C)cc1	none (no result: TCR act, uPA surface inh, Sfp PPTase inh)
COc1ccc(-n2cc(C(=O)N(C)c3cc(C)ccc3OC)c3ccccc3c2=O)cc1	none (no result: TCR act, uPA surface inh, Sfp PPTase inh)
COc1ccc(CN2CCN(S(=O)(=O)c3ccccc3)CC2)c(OC)c1OC	none (no result: Sfp PPTase inh)
CCCN1CCN(CC(O)COC(c2ccc(OC)cc2)c2ccc(OC)cc2)CC1 (configuration not stated)	Sfp PPTase inh 45µM
O=c1cnc2cncnc2n1Cc1ccc(F)cc1	none (no result: TCR act, ClpP mod, uPA surface inh)
C#CCSc1nc(-c2cccs2)ccc1C#N	ClpP mod 31.6µM
CCCCN(CC)Cc1ccc(CNC(=S)Nc2ccc(C)cc2Cl)o1	none (no result: ClpP mod)
CS(=O)(=O)N(CC(=O)N1CCN(Cc2ccccc2)CC1)c1cccc([N+](=O)[O-])c1	none (no result: ClpP mod)
Cc1ccc(C(=O)O)cc1-c1ccc(/C=C2/NC(=O)N(c3ccccc3)C2=O)o1	Sfp PPTase inh 22.4µM
C=CC[n+]1ccc(/C=C2\C=Cc3cc(C)ccc3N2CC)c2ccccc21	uPA surface inh 2.5µM
CCOc1ccc(NC(=O)C2CC(=O)N(c3ccccc3F)C2)cc1 (configuration not stated)	none (no result: ClpP mod)
COc1ccc(O)c(C(=O)C2c3ccccc3C(=O)N2c2ccc(C)cc2)c1 (configuration not stated)	Sfp PPTase inh 22µM (no result: ClpP mod)
Cc1ccc2nc(N(CCCN(C)C)C(=O)c3sc4ccccc4c3Cl)sc2c1	Sfp PPTase inh 45µM
COc1ccc(NC(=S)NC(=NS(=O)(=O)c2ccc(Cl)cc2)c2ccccc2)cc1	none (no result: ClpP mod, Sfp PPTase inh)
Cc1ccsc1C1C=C(c2cccc(Br)c2)Nc2ncnn21 (configuration not stated)	ClpP mod inconclusive, Sfp PPTase inh 45µM
COc1ccc(/C=C2\SC(=NCc3ccccc3)NC2=O)cc1	ClpP mod 22µM
CCOc1ccccc1-n1nnnc1SCC(=O)NC(=O)NCc1ccco1	none
COc1cc2c(cc1NC(=S)Nc1cccc(C)c1)oc1ccccc12	ClpP mod 11µM (no result: uPA surface inh)
CCCCN(C(=O)C(C)Oc1ccc(Br)cc1)c1c(N)n(Cc2ccccc2)c(=O)[nH]c1=O (configuration not stated)	ClpP mod 28µM
O=C(O)C1C2C=CC(O2)C1C(=O)NCc1ccc(Cl)cc1 (configuration not stated)	ClpP mod 35µM
C#CCOCCOCCOCCNc1nc(N2CCN(C(=O)[C@H](Cc3ccc(O)cc3)n3cc([C@@H](N)C(C)CC)nn3)CC2)nc(N2CCN(C(=O)[C@H](Cc3cc4ccccc4[nH]3)n3cc([C@@H](N)CC(C)C)nn3)CC2)n1 (some centres not stated)	Sfp PPTase inh 50µM
COc1ccc(OC)c(/C=C/C(=O)N(C)CC(=O)Nc2ccc(C)cc2)c1	ClpP mod 28µM
CCOC(=O)CC1(CC(=O)OCC)NC(=O)c2c(C)sc(C(=O)OCC)c2N1	ClpP mod 35µM
Cc1ccc(-c2nc(S(=O)(=O)c3ccc(C)cc3)c(N(C)C)o2)cc1	Sfp PPTase inh inconclusive
Cc1ccc(S(=O)(=O)N2CCOCC2)cc1NC(=O)COc1ccc2c(C)cc(=O)oc2c1	ClpP mod 31.6µM
CCOC(=O)NN=C1c2ccccc2-c2ccccc21	none (no result: TCR act)
Cc1c(Br)cc(C(=O)NCCCN2CCOCC2)c(C)c1C	ClpP mod 16µM
Cc1nc2ccccc2c(=O)n1C1CCCCCC1	ClpP mod 25.1µM
COc1cc2[nH]c(=O)n(CCCCCC(=O)NCCCN3CCOCC3)c(=O)c2cc1OC	ClpP mod 22µM
COCCn1cc(C(=O)NCCN(C)C)c2c3ccccc3n(C)c2c1=O	none
CCCNC(=O)N1CCN(c2nc(C(C)C)c3c(c2C#N)CC(C)(C)OC3)CC1	none
O=S(=O)(NCCc1cn2ccccc2n1)c1ccc(-c2ccccc2)cc1	none
O=C(/C=C/c1ccc(C(F)(F)F)cc1)OC(C(=O)NC1CC1)c1ccccc1 (configuration not stated)	none (no result: TCR act, uPA surface inh, Sfp PPTase inh)

Compound activity (PubChem BioAssay)
